Results as given in ChEMBL document CHEMBL3988442, “University of Dundee, Small-Polar-MMV Screening Library” (2021).
About 13,000 (27%) of roughly 48,000 compounds showed an effect of 50% or more. This is one part of the list.

system: Wolbachia pipientis; test: Anti-Wolbachia Cell-Based Screen; format: functional; parameters: scale not given: in the data most compounds retested in dose-response had high values; details: 5 µM

Compound | Percent Effect
COc1ccc(CN2CCC=C(C(C)NC(C)=O)C2)cc1 (centres undefined) | -15.58%
CC(C(=O)N1CCN(C(=O)c2ccc(F)cc2)CC1)n1ccnc1 (centres undefined) | -9.233%
CCCn1cnnc1CN(C)C(=O)C1CCCN(C2CCN(C)CC2)C1 (centres undefined) | 120.4%
CCN1CCCC12CCN(C(=O)c1ccsc1)CC2.O=C(O)C(F)(F)F | -19.39%
CCS(=O)(=O)N1CCc2ccc(NC(=O)NC3CCCCC3)cc21 | 108.5%
Cc1cccc(C2CCCN2Cc2nc(N)nc(N(C)C)n2)c1C (centres undefined) | 140.3%
CC1CCCN(S(=O)(=O)NCCCn2ccc3ccccc32)C1 (centres undefined) | -2.865%
c1nc2n(n1)CC(NCc1nc(-c3ccsc3)no1)CC2 (centres undefined) | -6.7%
CN(C)C(=O)N1CCN(C(=O)c2cccc(Cl)c2)CC2(CNC(=O)C2)C1 (centres undefined) | -8.821%
Cc1ccc(CCNc2ncnc3sc4c(c23)CCNC4)o1 | 6.04%
Cc1ccc(S(=O)(=O)NC[C@H]2OC[C@@H](NCc3ccncc3)[C@@H]2O)cc1 | -4.658%
Cc1cnn(CC2CCCN2CCCc2nc3ccccc3o2)c1 (centres undefined) | 11.07%
c1csc(-c2cc(CN3CCN(c4cnccn4)CC3)no2)c1 | -0.0676%
Cl.Cl.OC(CN1CCN(Cc2cc(F)ccc2F)CC1)C1CC1 (centres undefined) | -0.1352%
CCOCc1nc(N2CCCC2)sc1C(=O)NCCC(=O)OCC | 118%
COCCN1CCn2c(CN(C)C(C)C)cnc2C1.O=C(O)C(F)(F)F.O=C(O)C(F)(F)F | 115.3%
CC(C)n1ccnc1C1CCN(C(=O)c2ccc(SCCO)cc2)CC1 | -4.655%
c1[nH]c(CC2CCCC2)nc1CN1CCCC2(CCOC2)C1 (centres undefined) | -3.102%
CC(C)(O)c1cc(CC2(NCC3CCCCC3)COC2)no1 | -2.979%
CN(Cc1ccccc1)C1(C(=O)NC(CO)CO)Cc2ccccc2C1 | 2.959%
COCc1cc(O)nc(C2CCCN(Cc3cccc(OC)c3)C2)n1 (centres undefined) | 123.8%
OCCN(Cc1cccnc1)c1cnc2ccccc2n1 | -10.33%
CN(C)C(=O)N1CC2(CCNCC2)c2cc(Cl)ccc21.Cl | -23.53%
COCC(=O)Nc1cnc(N2CCCC2)nc1 | -4.633%
Cc1c[nH]nc1C1CCCN1Cc1ccncc1 (centres undefined) | 100.6%
O=C(c1cccc(CNCC2CNc3ccnn3C2)c1)N1CCCC1 (centres undefined) | 2.865%
c1cnnc(N2CCCC2CNc2ncnc3c2CCC3)c1 (centres undefined) | 2.71%

Compound | Percent Effect
CC(C)c1nc2n(n1)CC(NCc1nc(-c3ccccn3)no1)CC2 (centres undefined) | 1.998%
CCCN1CCC(N2CCC(Cn3cc(C4CC4)nn3)CC2)CC1 | -14.8%
CCCNC(=O)CCC(=O)n1nc(C)c2ccccc21 | 168.2%
Cc1nc(NC(=O)N(C)Cc2ccoc2)nn1C | -1.976%
CCC[C@@H]1CN(C(=O)c2c(F)ccc(C)c2Cl)C[C@H]1C(=O)O | 10.65%
O=c1[nH]c(NCc2cccc(-c3ccccc3)c2)nc2c1CCNC2 | -0.2023%
O=C1NCCO[C@H]2CN(C(=O)Cc3ccco3)CC[C@@H]12 | -15.97%
COc1ccc2nc(CNC(=O)c3cc(C(C)C)on3)[nH]c2c1 | -7.42%
Cc1nc2cc(C3CCN(Cc4ccccc4F)C3)nn2c(O)c1C (centres undefined) | 92.44%
Cc1noc(C)c1CN1CCC2(CC1)NC(=O)CC2c1cnn(C)c1 (centres undefined) | 100%
O=C(C1CCCCC1)N1CCC(n2nc(-c3ccco3)ccc2=O)CC1 | 79.69%
O=S1(=O)CCC(c2nnc(-c3cnc4onc(C5CCCC5)c4c3)o2)C1 (centres undefined) | -3.167%
CN(C1CCc2ccccc2C1)S(C)(=O)=O (centres undefined) | -5.064%
CCCC(=O)NCC1CCCN(Cc2cc(C)c(C)o2)C1 (centres undefined) | -7.568%
O=C(CS(=O)(=O)Cc1cc(Cl)c2c(c1)OCO2)N1CCCC1 | 112.9%
Cc1ccc(C(=O)NC2CCCN(c3ncccn3)C2)cn1 (centres undefined) | 6.467%
CN(CC1CCCO1)C1CCN(CCc2ccccn2)CC1 (centres undefined) | 4.903%
Cc1ccc(NC(=O)c2n[nH]c(-n3cnnc3)n2)cc1C | 9.368%
NC(=O)CSCCC(=O)N1CCCC1c1ccsc1 (centres undefined) | -6.046%
CC(NCc1ccc(-c2ccc(Cl)cc2)o1)c1nnc2n1CCC2 (centres undefined) | -12.12%
CCOCc1nnc(NCc2cccnc2)o1 | -1.439%
O=C(NCCNc1ncccn1)C1CCN(C(=O)NC2CC2)CC1 | 95.19%
Cc1cccc(N2CCN(C(=O)c3c(C)nn(C)c3C)CC2)c1C | 34.44%
COc1cc(-c2nc3c([nH]2)CCCNC3=O)cc(OC)c1OC | 91%
Cc1ncsc1C(=O)OCCN1CCCc2ccccc21 | 101.6%
Cc1occc1C(=O)NCCOc1ccc(C(F)(F)F)cn1 | -9.163%
CC(C)NC(=O)N1CCCC(c2nnc(CN3CCOCC3)n2C)C1 (centres undefined) | 7.81%
